Screens (PubChem)
An excerpt weighted towards active compounds, which were near 18% of everything screened.
DT40 TDP1 CPT: growth inhibition of DT40 Tdp1-/-;hTDP1 cells with camptothecin (screen for TDP1 inhibitors) | hit rate 12% among 420,000 | Potency, µM (doses to about 46.2 µM), for inactives: top-dose activity change, negative = growth inhibition, hits mostly inhibitors | chicken DT40 Tdp1-/-;hTDP1 cells + 20 nM CPT, ATP luminescence, 48 h; also: potency is read from the fitted curve at half-maximal effect; % is scaled to controls: 0 for no effect and ±100 for the full control effect; nearly all actives have a fitted effect of over 55% in size
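Chicken DT40 Tdp1-/- cells complemented with human TDP1, 400 cells/well, exposed to compounds plus 20 nM camptothecin for at least 48 h at 37 C; viability read as ATP content by CellTiter-Glo luminescence.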
TGFb SMAD3 inh: inhibitors of TGF-b signaling; HepG2 CAGA-GFP TGF-b/SMAD3 reporter, GFP fluorescence, 18 h; TGF-beta stimulated, 500 pg/mL final; Potency, µM (titrated, usually from 46.1 µM), for inactives: top-dose activity, negative = inhibition, actives largely listed as inhibitors; hit rate 1.2% among 410,000; AID 588855; also: potency is read from the fitted curve at half-maximal effect; % is scaled to controls: 0 for no effect and ±100 for the full control effect; nearly all actives have a fitted effect of over 65% in size
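HEPG2 CAGA-GFP cells (1000/well, DMEM with 1% FBS) were pre-incubated 2 h at 37 degrees C, given compound by pin tool, then stimulated with TGF-beta at 500 pg/mL final for 18 h before per-cell GFP fluorescence imaging.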
HepG2 tox: counter-screen for TGF-b inhibitors: cytotoxicity in HepG2 cells; HepG2 CAGA-GFP viability, ATP luminescence, 18 h; Potency, µM (top dose mostly 46.1 µM), for the others: at the top dose activity change, negative = cytotoxicity, usual class: cytotoxic; hit rate 0.76% among 410,000; AID 588856; also: potency is read from the fitted curve at half-maximal effect
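HepG2 CAGA-GFP cells (1000/well, DMEM with 1% FBS) received compound, then TGF-beta at 500 pg/mL final, and were incubated 18 hours at 37 degrees C. Viability was read by CellTiter-Glo luminescence. Media-only wells were set as complete cell-killing and DMSO as no toxicity.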
IL1B secr inh: blocks inflammasome-driven IL-1 beta release; AID 743279; THP-1 LPS/ATP IL-1B secretion, AlphaLISA, 16 h; stronger effect = lower value; hit rate 4.7% among 360,000; activity change, % at 57.5 µM; in the data active = activity change below about -50%; inconclusive = mostly about -30% to -49%; also: % is scaled to controls: 0 for no effect and ±100 for the full control effect
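Secreted IL-1B measured by AlphaLISA bead assay after 16 h compound exposure of THP-1 cells; compounds (final up to 57.5 uM) added 1 h before LPS (250 ng/mL) and ATP (1.25 mM) stimulation; lower signal means less secretion.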
TDP1 block: inhibitors of human tyrosyl-DNA phosphodiesterase TDP1 | hit rate 0.28% among 350,000 | Q9NUW8 | Potency, µM (doses to about 130 µM), without a hit: at the top dose activity change, negative = inhibition, hits mostly inhibitors | AID 485290 | recombinant TDP1, AlphaScreen DNA substrate cleavage; also: potency is read from the fitted curve at half-maximal effect; % is scaled to controls: 0 for no effect and ±100 for the full control effect; nearly all actives have a fitted effect of over 40% in size
Target sequence (Q9NUW8 whole entry, looked up): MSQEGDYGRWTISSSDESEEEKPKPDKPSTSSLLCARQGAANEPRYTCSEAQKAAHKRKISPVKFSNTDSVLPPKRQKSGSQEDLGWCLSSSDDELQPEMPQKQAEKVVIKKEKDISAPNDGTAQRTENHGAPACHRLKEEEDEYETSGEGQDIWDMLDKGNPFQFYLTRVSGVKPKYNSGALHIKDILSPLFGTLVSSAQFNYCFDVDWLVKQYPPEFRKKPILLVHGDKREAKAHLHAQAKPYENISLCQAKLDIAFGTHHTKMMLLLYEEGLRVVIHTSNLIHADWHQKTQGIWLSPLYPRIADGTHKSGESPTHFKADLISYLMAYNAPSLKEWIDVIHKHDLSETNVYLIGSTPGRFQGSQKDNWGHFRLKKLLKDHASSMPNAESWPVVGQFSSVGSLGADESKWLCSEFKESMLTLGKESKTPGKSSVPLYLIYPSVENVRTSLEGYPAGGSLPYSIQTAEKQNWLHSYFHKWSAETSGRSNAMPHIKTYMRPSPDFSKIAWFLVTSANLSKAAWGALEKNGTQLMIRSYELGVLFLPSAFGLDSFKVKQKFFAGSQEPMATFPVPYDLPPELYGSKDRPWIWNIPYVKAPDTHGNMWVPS
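Recombinant human Tdp1 (E. coli-expressed, 1 nM final) preincubated with compounds 15 min at room temperature, then 5'-biotin/3'-phosphotyrosine-FITC DNA substrate (15 nM final) added for 5 min. AlphaScreen beads (10 ug/ml final) added 10 min; cleavage lowers signal.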
TDP1 cell noCPT: qHTS for Inhibitors of human tyrosyl-DNA phosphodiesterase 1 (TDP1): qHTS in cells in absence of CPT. DT40 Tdp1-/- hTDP1 cells, no CPT, ATP luminescence, 48 h. Potency, µM (top dose mostly 46.2 µM), for inactives: at the highest dose activity change, negative = growth inhibition, usual class: inhibitors. hit rate 15% among 420,000. AID 686978, 2013; also: potency is read from the fitted curve at half-maximal effect; % is scaled to controls: 0 for no effect and ±100 for the full control effect; nearly all actives have a fitted effect of over 55% in size
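Chicken DT40 Tdp1-/- cells complemented with human TDP1, screened without camptothecin (DMSO vehicle only), 400 cells/well. Compounds pin-transferred, cells incubated at 37 °C for at least 48 hr. Growth read as ATP-dependent luminescence (CellTiter-Glo, 30 min at RT).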
The depositor's hits bear a star; ? = inconclusive; nt = no result given; [ ] = remark or other dose. Unless noted, calls follow the shape of the dose curve; as a rule, active = well fitted curve in the direction sought with a large enough effect; inconclusive = small, poorly fitted or top-dose-only effect, or another doubt; inactive = no such curve, though single readings can be large; an effect the other way counts as inactive or inconclusive.

SMILES	DT40 TDP1 CPT	TGFb SMAD3 inh	HepG2 tox	IL1B secr inh	TDP1 block	TDP1 cell noCPT
C=C1C(=O)OC2C=C(C)CCC=C(C)CCC12 (stereo not given)	nt	nt	nt	nt	16%	nt
Cc1nnc(N2C(=O)C(=O)/C(=C(/O)c3ccc4c(c3)OCCO4)C2c2ccc(F)cc2)s1 (stereo not given)	-15%	-1%	-1%	-2	5%	9%
Cc1cc(Cl)ccc1OCC(=O)NCc1ccncc1	?	-9%	-17%	-1	0%	?
Cc1cc(C)c(N2C(=O)CC(Sc3ccccc3N)C2=O)c(C)c1 (stereo not given)	16µM*	?	-25%	33	nt	7.3µM*
C=CCN(c1ccccc1)S(=O)(=O)c1cccc(C(=O)NCc2ccco2)c1	?	-22%	-44%	-15	0%	?
COc1cc(OC)c(NC(=O)c2nn(C)c3c2COc2ccccc2-3)cc1Cl	7%	-5%	-4%	nt	-3%	16%
O=C1NC[C@H](Cc2ccc(O)cc2)N(C[C@@H]2CCCN2C[C@H](Cc2ccc(O)cc2)N2C[C@H](Cc3ccccc3)N(CCc3ccccc3)C(=O)C2=O)C1=O	?	nt	nt	13	nt	?
CC(C)CCSc1nc(N)c(C#N)cc1C#N	?	-18%	-17%	?	-7%	18µM*
NC(N)=NCCC[C@H](NC(=O)[C@H](Cc1ccccc1)NC(=O)[C@@H]1CCCN1C(=O)[C@H](CO)NC(=O)[C@H](Cc1ccccc1)NC(=O)CNC(=O)[C@@H]1CCCN1C(=O)[C@@H]1CCCN1C(=O)[C@@H](N)CCCN=C(N)N)C(=O)O	nt	nt	nt	nt	5%	nt
O=C(CCCCn1c(=O)[nH]c2ccsc2c1=O)NCc1ccc2c(c1)OCO2	-20%	-15%	-10%	-8	0%	-7%
CN(C1=NS(=O)(=O)c2ccccc21)c1ccc(OC(=O)c2ccccc2F)cc1	-23%	-5%	2%	-5	nt	?
COc1cc(C(=O)NCC(c2ccccc2)N(C)C)ccc1OCc1c(C)noc1C (stereo not given)	16µM*	-15%	-12%	5	0%	?
COc1cccc(C2c3c(oc4ccc(C)cc4c3=O)C(=O)N2CCCN2CCOCC2)c1OC (stereo not given)	?	2%	0%	nt	3%	?
CCCCn1c(N)c(N(CC(C)C)C(=O)c2ccc(Cl)c(S(=O)(=O)N3CCCC3)c2)c(=O)[nH]c1=O	?	17%	-1%	-3	-13%	-9%
Cc1csc(=O)n1CC(=O)Nc1ccc(C(C)C)cc1	-10%	-19%	-3%	10	7%[0.505 µM]	-25%
c1ccc2c3c([nH]c2c1)-c1[nH]ncc1CC3	16µM*	?	-19%	-28	3%	?
O=C1[C@H](Cc2ccccc2)NCC=CC[C@@H](c2ccc(Cl)cc2)N1Cc1ccccc1	?	?	-71%	?	nt	10µM*
CC1(C(=O)NS(=O)(=O)c2ccc(F)cc2F)CCN1C(=O)Cc1ccc(-c2ccccc2)cc1 (stereo not given)	-5%	10%	-12%	1	nt	-13%
O=C(CCl)NNC(=O)c1c(O)c2ccccc2[nH]c1=O	4.6µM*	?	-31%	-102*	3%	5.2µM*
N#CCCn1cc(/C=C2\NC(=S)N(c3ccccc3)C2=O)c(-c2ccc(-c3ccccc3)cc2)n1	6.5µM*	10µM*	-4%	-8	0%	8.2µM*
N=c1n(CCO)c2ccccc2n1CCOc1ccc(Cl)cc1Cl	6.5µM*	?	11µM*	-102*	6%	5.8µM*
COc1cc(C)c(NC(=O)COc2cccc3c2OC(C)(C)C3)cc1OC	16µM*	-18%	-23%	37	0%	12µM*
Cc1cc(C)c2nc(N(Cc3cccnc3)C(=O)c3ccc(S(=O)(=O)N(C)C)cc3)sc2c1	?	3%	2%	nt	5%	18µM*
Cc1ccc2cc(CN(Cc3cccs3)C(=O)c3ccco3)c3nnnn3c2c1C	nt	nt	nt	nt	5%	nt
CN1CCN(C(c2ccc(C(F)(F)F)cc2)c2ccc3cccnc3c2O)CC1 (stereo not given)	8.2µM*	?	-26%	-85*	-7%	8.2µM*
SMILES	DT40 TDP1 CPT	TGFb SMAD3 inh	HepG2 tox	IL1B secr inh	TDP1 block	TDP1 cell noCPT
CCOc1ccccc1C(=O)Nc1cccc(-c2nc3ccccc3s2)c1	6.5µM*	18%	-11%	nt	3%	5.2µM*
COc1cc2c(cc1OC)C(C)=NCC2	16µM*	13%	-19%	-13	5%	-2%
CC1(C)Cc2c(sc3[nH]c(=S)n(Cc4ccco4)c(=O)c23)CO1	21µM*	-14%	-36%	?	nt	?
C=CCc1cc(OC)ccc1OCCN1CC(C)OC(C)C1 (stereo not given)	-14%	10%	0%	2	nt	-8%
CCOc1ccc(-c2csc3ncn(-c4ccc(OC)cc4)c(=O)c23)cc1	?	-23%	0%	?	-1%	16µM*
O=C(COc1ccc(Cl)cc1)N(Cc1ccc(F)cc1)C1CCS(=O)(=O)C1 (stereo not given)	-26%	-7%	-1%	-11	1%	-21%
CC(=O)Nc1ccc(C(=O)OCc2ccc(Cl)cc2)cc1	-18%	?	-18%	-4	-4%	-19%
CCC(C)[C@H]1CNC(=O)C(=O)N1CC1CCCCC1 (stereo not given in full)	4%	nt	nt	nt	nt	-18%
COC(=O)Cc1c(CSc2ccccc2)oc2ccc(O)c(CN(C)C)c12	-8%	-8%	-10%	-25	nt	?
N=c1sccn1CC(=O)Nc1ccccc1Cc1ccccc1	?	-15%	-8%	-51*	2%	?
CC(=O)Nc1cccc(-c2csc(C(O)c3ccc(F)c(F)c3)n2)c1 (stereo not given)	?	?	-48%	18	nt	?
O=C(c1cc(C2CC2)nn1-c1ccccc1)N1CCN(S(=O)(=O)c2ccccc2)CC1	?	-1%	-2%	-14	1%	16µM*
CCCOc1ccc2oc(=O)c3c(c2c1)CCCN3C(=O)CN1CCN(c2ncccn2)CC1	18µM*	0%	2%	6	4%	?
COc1ccc(CC(=O)NCC2CCCN(Cc3cc(OC)cc(OC)c3)C2)cc1 (stereo not given)	-21%	-2%	-36%	-50*	nt	-12%
Cc1ccc(N2CCN(C(=O)c3cnc(N4CCCCC4)c4ccccc34)CC2)c(C)c1	?	?	2%	nt	2%	?
O=C(NC12CC3CC(CC(C3)C1)C2)c1ccc(-c2ccc(Br)cc2)o1	23µM*	?	-18%	?	0%	16µM*
COc1cccc(C(CNC(=O)c2ccc(Cl)c(S(=O)(=O)N3CCCC3)c2)N(C)C)c1 (stereo not given)	?	-18%	-20%	-14	0%	21µM*
CC(C)[C@H](NC(=O)c1ccc(Cl)cc1)C(=O)OCC(=O)N1CCN(c2ccccc2)CC1	?	0%	4%	-18	2%	21µM*
O=C(Nc1ccc(Cl)c(C(F)(F)F)c1)[C@@H]1CC=C[C@@H]2CCN(C3CC3)C(=O)[C@@H]21	?	?	-8%	-9	nt	?
